Sampled rows, rich in hits. Any-hit rate of the full collection: about 13%.
USP28 block = blocks human USP28 ubiquitin-rhodamine cleavage; AID 1645857; Q96RU2; purified USP28, Ub-rhodamine cleavage fluorescence, 30 min; 3% of 47,000 active; inhibition, % at 25 µM
USP17 inh = blocks human USP17 ubiquitin-rhodamine cleavage | purified USP17, Ub-rhodamine cleavage fluorescence, 3 h | inhibition, % at 50 µM | 6.5% of 47,000 active | AID 1645855
Target sequence (A8MUK1 whole entry, looked up): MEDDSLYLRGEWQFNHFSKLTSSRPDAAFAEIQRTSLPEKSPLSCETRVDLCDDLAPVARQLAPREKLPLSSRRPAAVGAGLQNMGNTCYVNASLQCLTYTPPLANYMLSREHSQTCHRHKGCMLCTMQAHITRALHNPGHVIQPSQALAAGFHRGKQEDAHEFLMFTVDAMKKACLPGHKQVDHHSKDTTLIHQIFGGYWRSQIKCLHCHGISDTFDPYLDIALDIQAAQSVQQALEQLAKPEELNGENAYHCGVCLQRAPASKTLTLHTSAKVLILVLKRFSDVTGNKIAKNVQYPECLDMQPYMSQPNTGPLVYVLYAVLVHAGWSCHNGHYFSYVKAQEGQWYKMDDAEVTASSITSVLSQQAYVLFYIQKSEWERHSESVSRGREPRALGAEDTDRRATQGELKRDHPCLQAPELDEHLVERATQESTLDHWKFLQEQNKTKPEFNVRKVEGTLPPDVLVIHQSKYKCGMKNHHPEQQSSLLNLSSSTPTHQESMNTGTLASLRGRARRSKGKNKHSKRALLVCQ
USP30 block = inhibitors of human USP30 deubiquitinase | 5.3% of 47,000 active | Q70CQ3 | purified USP30, Ub-rhodamine cleavage fluorescence | inhibition, % at 25 µM
USP8 block = inhibitors of human USP8 deubiquitinase; 4.2% of 47,000 active; P40818; purified USP8, Ub-rhodamine cleavage fluorescence, 30 min; inhibition, % at 20 µM
OTUD3 block = inhibitors of human OTUD3 deubiquitinase. inhibition, % at 25 µM. AID 1645858. purified OTUD3, Ub-rhodamine fluorescence, 2 h. 0.7% of 47,000 active
Numbers without * were called inactive; i = inactive; · = no result shown. Rule as the data show it: active = inhibition above about 30%; inactive = the rest.

SMILES	USP28 block	USP17 inh	USP30 block	USP8 block	OTUD3 block
CN1CCN(CCNC(=O)c2cn3ccnc(-c4ccccc4)c3n2)CC1	-1	-5	-16	-4	1
NC(=O)Cn1c(=O)n(Cc2ccc(C(=O)NC3CCCC3)cc2)c(=O)c2ccccc21	23	53*	29	26	23
Nc1ccc(NS(=O)(=O)c2ccc3c(c2)OCCCO3)cc1	-2	16	-8	33*	-3
Cn1c(=O)c2cc(S(=O)(=O)Nc3cccc4c3CCCC4)ccc2n(C)c1=O	2	-19	-16	-8	-9
Cc1ccc(-n2nc(C(=O)NCc3ccccn3)cc2-c2cccnc2)cc1	4	-5	3	-17	2
c1coc(CNc2nc3ccccc3n3nnnc23)c1	-254	-142	i	-331	-188
O=C(c1ccc(F)cc1)[C@@H]1[C@H](C(=O)OC(c2ccccc2)c2ccccc2)N2c3ccccc3C=CC2[C@@]12C(=O)Nc1ccccc12 (some centres not stated)	-121	-33	-489	-13	-123
O=C(CSc1ccc2nnc(-c3cccc(F)c3)n2n1)N1CCCc2ccccc21	44*	63*	73*	38*	40*
CC(C)CCn1c(=O)c2ccccc2n2c(CCC(=O)NCc3cccnc3)nnc12	3	10	19	18	11
Cc1ccccc1-c1noc2ncnc(NCCCN3CCCCC3)c12	2	2	-13	10	0
O=C(Nc1nc2ccccc2s1)c1nnn(-c2ccccc2)n1	5	3	2	-19	8
COc1ccccc1OCc1nnc(SCC(=O)c2ccc(F)cc2)n1C	-4	0	0	-7	0
O=C(Nc1ccc(-c2nnc3n2CCCCC3)cc1)c1cc2ccccc2o1	35*	-2	-2	-4	-15
COc1ccc(C(CNC(=O)c2cc(-c3ccc(Cl)cc3)on2)N2CCOCC2)cc1 (configuration not stated)	4	·	29	40*	13
COCCCNC(=O)c1ccc(Cn2c(=O)c3ccccc3n(CC(=O)Nc3ccc(OC)cc3)c2=O)cc1	5	67*	6	6	0
COc1ccc(C(=O)C(C)OC(=O)c2cccc(S(=O)(=O)Nc3cc([N+](=O)[O-])ccc3OC)c2)c(OC)c1 (configuration not stated)	18	7	31*	20	0
COc1ccc(C(=O)Nc2cccc(/C=C/c3nc4sc5c(c4c(=O)[nH]3)CCCC5)c2)cc1	-91	-50	-294	0	-82
Cc1cccc(NC(=O)c2ccc(N3C(=O)C(C)CS3(=O)=O)cc2)c1C (configuration not stated)	·	34*	·	3	3
CCOC(=O)c1nn(-c2ccc(F)cc2)c2c1CCCCC2	36*	12	13	11	8
CCOC(=O)c1cccc(NC(=O)c2ccc(S(=O)(=O)N3CCN(C)CC3)cc2)c1	31*	·	-2	1	-1
c1coc(-c2cc3nc(NCc4ccc5c(c4)OCO5)ccn3n2)c1	26	4	-179	58*	-1
COc1cccc(CN2C(=O)c3ccccc3S2(=O)=O)c1	13	1	-4	0	-4
CC(C)CC1Nc2ccc(C(=O)N3CCN(c4ccccn4)CC3)cc2NC1=O (configuration not stated)	10	21	20	53*	14
O=[N+]([O-])c1ccc(NCc2ccc(-c3cccs3)s2)nc1	65*	16	-15	-16	-10
Cc1cccc(-n2nnc(C(=O)Nc3cccc(Cl)c3)c2C)c1	14	14	14	14	25
SMILES	USP28 block	USP17 inh	USP30 block	USP8 block	OTUD3 block
Cc1nn(CC(=O)Nc2ccc(Br)c3cccnc23)c(=O)c2ccccc12	15	65*	14	0	0
Cc1cccc(NC(=O)CSc2nnc(-c3n[nH]c4c3CCC4)n2N)c1	14	63*	28	8	14
CC1C(=O)Nc2ccccc21 (configuration not stated)	-4	-2	4	5	-1
Cc1cccc(CC(=O)N2C[C@H]3N(C)C(=O)c4ccccc4C(=O)[C@@]3(C)C2)c1	6	9	8	-2	10
CCc1nnc(NC(=O)Cn2ncc3c(=O)oc4ccc(C)cc4c32)s1	9	31*	23	15	3
COc1cc(N)c(Cl)cc1C(=O)OCC(=O)Nc1ccc2c(c1)OCCO2	37*	20	0	14	-10
COc1cc(OC)cc(C(=O)Nc2cnc(-c3ccccc3)nc2)c1	14	52*	17	25	23
Cn1c(CNS(=O)(=O)c2ccc(Br)cc2)nnc1SCc1ccc(Cl)c(Cl)c1	41*	0	35*	-10	21
Cc1nn(C)cc1S(=O)(=O)Nc1cnn(Cc2cccc3ccccc23)c1	-1	30	-10	86*	0
CN1[C@@H](CCC(=O)N2CCCC2)CNC(=O)[C@@H]2[C@H]1CCN2Cc1csnn1	11	-40	-17	1	10
COc1ccc(NC(=O)N[C@H]2C[C@H]3CN(C)c4ccccc4CN3C2)cc1	-3	-17	-44	-3	-9
COc1nccnc1NC1CCN(C(=O)NCC2CCCO2)CC1 (configuration not stated)	4	8	18	11	10
O=c1ccc(-c2noc(Cc3c(F)cccc3Cl)n2)c[nH]1	93*	16	27	11	14
CN(Cc1cc(C[C@@H]2C[C@H](N)C2(C)C)no1)c1ccccc1	26	0	14	-1	-2
Cc1nn(-c2ccccc2)c2[nH]c(=O)c(CNCCN3CCOCC3)cc12	12	20	22	22	12
c1ccc(Cc2nc3c4cnn(Cc5ccccc5)c4ncn3n2)cc1	1	9	9	8	0
CCCNC(=O)c1ccn(-c2ccc3ccc(-c4cnn(C)c4)cn23)n1	-272	-188	i	-14	-192
O=C(CCc1nc(CSc2nc3ccccc3o2)no1)Nc1ccccc1F	48*	17	16	-64	13
O=C(Nc1nccs1)C1c2ccccc2C(=O)N(c2ccccc2)C12CCCCC2 (configuration not stated)	-10	34*	-8	-17	-3
O=C(COc1ccc(-n2cnnn2)cc1)Nc1cc(Cl)ccc1Oc1ccccc1	20	17	6	22	7
N#Cc1c(-c2ccccc2)ccn(Cc2cccc(C(F)(F)F)c2)c1=O	17	53*	44*	17	3
Cc1cccc(NC(=O)N2CCc3[nH]cnc3C2c2ccncc2)c1C (configuration not stated)	-8	0	-11	-2	-4
Cc1ccc(NC(=O)c2cc(-c3ccccn3)nc3ccc(C)cc23)cc1	-31	-2	-69	-12	-20
Cc1cc2nc(N3CCN(S(=O)(=O)c4ccc(C)c(C)c4)CC3)c3ccccc3n2n1	0	-1	-5	-5	-2
O=[N+]([O-])c1cccc(-c2csc(-c3ccc4c(c3)OCO4)n2)c1	4	21	14	31*	17
